# Laboratory results published in article PMC7862700, “An all-to-all approach to the identification of sequence-specific readers for epigenetic DNA modifications on cytosine”.
# Key:
# Experiment in all cases: DAPPL (digital affinity profiling via proximity ligation, sequencing); 10 mM Tris-HCl pH 7.5, 50 mM NaCl, 1 mM DTT, 4% glycerol, room temperature, 30 min; GST-TFs on glutathione beads, 16-mer random dsDNA library, 0.1% formaldehyde crosslink after washing; high values mean tight binding
# [1] = target: T1, FLI1 (Homo sapiens, UniProt Q01543 1-452); details: protein: recombinant; tags: N-terminal GST; dsDNA, one strand shown
# T1 sequence: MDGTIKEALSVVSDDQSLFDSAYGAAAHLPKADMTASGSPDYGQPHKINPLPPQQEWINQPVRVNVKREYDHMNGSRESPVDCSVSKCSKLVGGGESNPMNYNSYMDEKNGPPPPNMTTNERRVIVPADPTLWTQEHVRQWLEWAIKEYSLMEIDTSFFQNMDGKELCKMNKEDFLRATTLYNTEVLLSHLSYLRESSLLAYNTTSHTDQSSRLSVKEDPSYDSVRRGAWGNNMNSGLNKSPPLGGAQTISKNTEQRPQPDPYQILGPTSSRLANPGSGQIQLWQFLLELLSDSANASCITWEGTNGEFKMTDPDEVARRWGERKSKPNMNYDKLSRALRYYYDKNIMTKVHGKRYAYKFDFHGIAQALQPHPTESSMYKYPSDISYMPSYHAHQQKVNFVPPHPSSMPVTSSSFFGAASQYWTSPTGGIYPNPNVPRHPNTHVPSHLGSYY
# In short: (§1)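 Human transcription factors fused to GST were expressed in yeast, captured on glutathione beads, given DNA barcodes and pooled with a GST-only negative control. Pools were incubated with 200 nmole of a 16-mer random double-stranded DNA library in Tris/NaCl/DTT/glycerol buffer at room temperature for 30 min. They were then washed, crosslinked with 0.1% formaldehyde, proximity-ligated (BsaI/T4 ligase, 1 h, 37 °C), PCR-amplified and sequenced on an Illumina NextSeq500. Binding signal is each 6-mer's read frequency for a factor divided by its frequency for the GST control.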
# [2] = target: T2, ELK1 (Homo sapiens, UniProt P19419 1-428); details: protein: recombinant; tags: N-terminal GST; dsDNA, one strand shown
# T2 sequence: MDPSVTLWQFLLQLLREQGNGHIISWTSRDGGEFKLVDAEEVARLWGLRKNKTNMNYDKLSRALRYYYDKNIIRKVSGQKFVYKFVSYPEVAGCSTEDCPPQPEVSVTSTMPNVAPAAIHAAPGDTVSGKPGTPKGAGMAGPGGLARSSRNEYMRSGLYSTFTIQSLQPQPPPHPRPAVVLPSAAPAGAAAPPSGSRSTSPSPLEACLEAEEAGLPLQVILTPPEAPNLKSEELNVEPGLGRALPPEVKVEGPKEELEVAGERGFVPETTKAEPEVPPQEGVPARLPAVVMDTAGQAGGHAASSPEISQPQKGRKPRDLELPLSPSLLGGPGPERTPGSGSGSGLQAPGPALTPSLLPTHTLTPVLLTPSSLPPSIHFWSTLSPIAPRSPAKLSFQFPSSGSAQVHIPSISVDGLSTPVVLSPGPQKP
# In short: as §1
# [3] = target: T3, GABPA (Homo sapiens, UniProt Q06546 1-454); details: protein: recombinant; tags: N-terminal GST; dsDNA, one strand shown
# T3 sequence: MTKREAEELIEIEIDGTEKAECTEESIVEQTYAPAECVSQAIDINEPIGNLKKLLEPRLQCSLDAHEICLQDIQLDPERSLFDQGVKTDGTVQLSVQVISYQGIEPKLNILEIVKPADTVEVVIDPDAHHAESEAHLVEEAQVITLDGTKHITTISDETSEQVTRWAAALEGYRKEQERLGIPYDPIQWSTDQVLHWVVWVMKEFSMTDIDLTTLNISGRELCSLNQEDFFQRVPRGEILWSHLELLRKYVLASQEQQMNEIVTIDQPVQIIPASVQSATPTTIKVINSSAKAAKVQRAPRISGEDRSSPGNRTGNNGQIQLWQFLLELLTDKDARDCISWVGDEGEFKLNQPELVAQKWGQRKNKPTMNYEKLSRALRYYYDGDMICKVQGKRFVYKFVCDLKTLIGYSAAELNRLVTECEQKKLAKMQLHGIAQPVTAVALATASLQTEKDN
# In short: as §1
# [4] = target: T4, ERG (Homo sapiens, UniProt P11308 1-479); details: protein: recombinant; tags: N-terminal GST; dsDNA, one strand shown
# T4 sequence: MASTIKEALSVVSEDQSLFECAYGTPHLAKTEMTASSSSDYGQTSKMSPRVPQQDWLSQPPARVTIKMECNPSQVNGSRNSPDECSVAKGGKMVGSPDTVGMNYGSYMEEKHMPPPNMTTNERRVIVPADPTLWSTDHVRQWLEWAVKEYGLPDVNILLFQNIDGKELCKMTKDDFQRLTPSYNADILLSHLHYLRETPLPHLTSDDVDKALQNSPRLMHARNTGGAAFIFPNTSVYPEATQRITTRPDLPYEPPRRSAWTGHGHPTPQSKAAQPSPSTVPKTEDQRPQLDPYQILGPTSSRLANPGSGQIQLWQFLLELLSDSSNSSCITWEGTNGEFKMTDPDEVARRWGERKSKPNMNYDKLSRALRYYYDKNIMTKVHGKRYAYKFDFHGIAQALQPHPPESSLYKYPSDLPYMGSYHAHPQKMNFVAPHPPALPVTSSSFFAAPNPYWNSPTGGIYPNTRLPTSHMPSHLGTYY
# In short: as §1
# [5] = target: ELF1 (Homo sapiens, UniProt P32519 1-619); details: protein: recombinant; tags: N-terminal GST; dsDNA, one strand shown
# ELF1, sequence (P32519 whole entry): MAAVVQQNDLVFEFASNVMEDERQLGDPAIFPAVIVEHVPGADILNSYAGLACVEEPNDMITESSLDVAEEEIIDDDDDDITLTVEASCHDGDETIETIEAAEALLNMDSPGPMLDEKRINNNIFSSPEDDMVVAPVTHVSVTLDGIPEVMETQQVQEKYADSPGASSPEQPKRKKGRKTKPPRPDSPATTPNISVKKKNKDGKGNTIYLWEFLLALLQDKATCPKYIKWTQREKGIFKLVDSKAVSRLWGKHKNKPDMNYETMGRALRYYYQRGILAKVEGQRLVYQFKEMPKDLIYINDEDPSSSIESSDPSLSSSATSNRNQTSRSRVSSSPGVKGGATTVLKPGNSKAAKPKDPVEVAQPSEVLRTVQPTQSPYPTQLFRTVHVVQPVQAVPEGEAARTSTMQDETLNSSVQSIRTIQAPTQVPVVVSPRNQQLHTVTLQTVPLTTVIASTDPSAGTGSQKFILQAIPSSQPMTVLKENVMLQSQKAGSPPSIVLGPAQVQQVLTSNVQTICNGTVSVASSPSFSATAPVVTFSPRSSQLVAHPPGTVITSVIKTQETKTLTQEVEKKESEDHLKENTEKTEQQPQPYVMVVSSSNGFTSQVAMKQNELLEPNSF
# In short: as §1
# [6] = target: T5, EHF (Homo sapiens, UniProt Q9NZC4 1-300); details: protein: recombinant; tags: N-terminal GST; dsDNA, one strand shown
# T5 sequence: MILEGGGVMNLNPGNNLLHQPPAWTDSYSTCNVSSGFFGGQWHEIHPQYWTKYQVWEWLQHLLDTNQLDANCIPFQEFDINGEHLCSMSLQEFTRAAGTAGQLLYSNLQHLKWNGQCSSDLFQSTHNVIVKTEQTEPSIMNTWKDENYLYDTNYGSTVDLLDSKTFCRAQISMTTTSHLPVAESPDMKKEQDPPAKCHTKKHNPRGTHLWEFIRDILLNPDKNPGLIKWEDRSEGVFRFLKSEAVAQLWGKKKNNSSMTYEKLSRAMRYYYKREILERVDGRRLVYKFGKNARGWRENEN
# In short: as §1
# [7] = target: SPI1 (Homo sapiens, UniProt P17947 1-270); details: protein: recombinant; tags: N-terminal GST; dsDNA, one strand shown
# In short: as §1
# [8] = target: SPIB (Homo sapiens, UniProt Q01892 1-262); details: protein: recombinant; tags: N-terminal GST; dsDNA, one strand shown
# SPIB, sequence (Q01892 whole entry): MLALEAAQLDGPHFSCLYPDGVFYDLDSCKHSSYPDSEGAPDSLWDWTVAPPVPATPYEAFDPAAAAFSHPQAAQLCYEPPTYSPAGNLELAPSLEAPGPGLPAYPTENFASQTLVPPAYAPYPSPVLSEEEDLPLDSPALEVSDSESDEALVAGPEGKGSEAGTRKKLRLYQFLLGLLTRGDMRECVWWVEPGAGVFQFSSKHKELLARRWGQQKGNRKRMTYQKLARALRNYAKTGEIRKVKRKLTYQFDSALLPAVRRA
# In short: as §1
# [9] = target: T6, ELK3 (Homo sapiens, UniProt P41970 1-407); details: protein: recombinant; tags: N-terminal GST; dsDNA, one strand shown
# T6 sequence: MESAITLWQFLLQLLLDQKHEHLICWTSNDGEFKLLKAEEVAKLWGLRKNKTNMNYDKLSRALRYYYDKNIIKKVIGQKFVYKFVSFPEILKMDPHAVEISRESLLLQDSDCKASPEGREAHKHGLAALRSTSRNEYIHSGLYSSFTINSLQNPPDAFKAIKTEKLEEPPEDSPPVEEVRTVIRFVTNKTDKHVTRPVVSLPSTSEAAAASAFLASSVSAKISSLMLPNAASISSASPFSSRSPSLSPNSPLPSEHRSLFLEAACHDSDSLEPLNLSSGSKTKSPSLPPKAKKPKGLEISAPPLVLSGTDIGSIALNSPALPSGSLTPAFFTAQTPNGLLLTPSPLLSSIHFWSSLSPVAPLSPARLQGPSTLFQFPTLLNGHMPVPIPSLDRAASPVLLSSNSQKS
# In short: as §1
# [10] = target: T7, FEV (Homo sapiens, UniProt Q99581 1-238); details: protein: recombinant; tags: N-terminal GST; dsDNA, one strand shown
# T7 sequence: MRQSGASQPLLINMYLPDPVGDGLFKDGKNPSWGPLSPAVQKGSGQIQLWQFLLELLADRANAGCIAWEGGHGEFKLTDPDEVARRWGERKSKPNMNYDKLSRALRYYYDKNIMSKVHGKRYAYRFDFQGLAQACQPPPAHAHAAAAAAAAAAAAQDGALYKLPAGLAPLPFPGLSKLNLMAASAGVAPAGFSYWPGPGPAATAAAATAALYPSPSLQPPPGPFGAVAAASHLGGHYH
# In short: as §1
# [11] = target: ETV5 (Homo sapiens, UniProt P41161 1-510); details: protein: recombinant; tags: N-terminal GST; dsDNA, one strand shown
# ETV5, sequence (P41161 whole entry): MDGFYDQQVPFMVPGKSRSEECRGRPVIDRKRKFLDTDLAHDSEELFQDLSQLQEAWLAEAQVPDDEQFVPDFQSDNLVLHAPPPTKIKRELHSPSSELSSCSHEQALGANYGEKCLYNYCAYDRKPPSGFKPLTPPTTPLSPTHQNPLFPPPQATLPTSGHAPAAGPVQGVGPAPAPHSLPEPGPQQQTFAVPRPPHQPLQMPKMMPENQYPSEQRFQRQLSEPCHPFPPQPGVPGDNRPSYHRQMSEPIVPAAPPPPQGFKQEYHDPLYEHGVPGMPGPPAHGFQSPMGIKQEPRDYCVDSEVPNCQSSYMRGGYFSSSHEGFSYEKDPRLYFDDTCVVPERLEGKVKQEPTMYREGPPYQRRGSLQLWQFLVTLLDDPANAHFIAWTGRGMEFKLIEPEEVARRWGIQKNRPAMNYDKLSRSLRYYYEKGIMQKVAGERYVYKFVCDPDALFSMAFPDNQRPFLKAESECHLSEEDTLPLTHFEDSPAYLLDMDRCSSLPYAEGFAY
# In short: as §1
# [12] = target: HSF1 (Homo sapiens, UniProt Q00613 1-529); details: protein: recombinant; tags: N-terminal GST; chain copies: 3; dsDNA, one strand shown
# HSF1, sequence (Q00613 whole entry): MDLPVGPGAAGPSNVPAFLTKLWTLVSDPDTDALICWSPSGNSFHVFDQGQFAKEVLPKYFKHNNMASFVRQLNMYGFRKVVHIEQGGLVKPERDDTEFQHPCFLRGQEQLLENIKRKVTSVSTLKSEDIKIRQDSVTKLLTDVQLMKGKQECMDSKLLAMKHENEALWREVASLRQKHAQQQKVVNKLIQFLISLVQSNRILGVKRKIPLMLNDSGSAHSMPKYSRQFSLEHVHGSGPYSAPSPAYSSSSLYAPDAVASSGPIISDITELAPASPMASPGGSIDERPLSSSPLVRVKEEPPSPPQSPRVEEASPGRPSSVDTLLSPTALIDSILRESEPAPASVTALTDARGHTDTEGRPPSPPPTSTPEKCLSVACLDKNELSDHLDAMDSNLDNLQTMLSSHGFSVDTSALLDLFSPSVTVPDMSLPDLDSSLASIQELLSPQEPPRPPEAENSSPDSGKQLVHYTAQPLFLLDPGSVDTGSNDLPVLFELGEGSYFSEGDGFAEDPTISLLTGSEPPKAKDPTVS
# In short: as §1
# [13] = target: T8, SPIC (Homo sapiens, UniProt Q8N5J4 1-248); details: protein: recombinant; tags: N-terminal GST; dsDNA, one strand shown
# T8 sequence: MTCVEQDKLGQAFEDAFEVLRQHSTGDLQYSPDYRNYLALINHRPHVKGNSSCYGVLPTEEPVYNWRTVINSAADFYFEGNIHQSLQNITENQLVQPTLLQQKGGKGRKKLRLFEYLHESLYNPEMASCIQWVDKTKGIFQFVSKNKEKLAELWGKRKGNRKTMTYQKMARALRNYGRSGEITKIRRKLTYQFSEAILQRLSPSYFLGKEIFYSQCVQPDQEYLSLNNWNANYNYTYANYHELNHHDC
# In short: as §1
# [14] = target: ELF4 (Homo sapiens, UniProt Q99607 1-663); details: protein: recombinant; tags: N-terminal GST; dsDNA, one strand shown
# ELF4, sequence (Q99607 whole entry): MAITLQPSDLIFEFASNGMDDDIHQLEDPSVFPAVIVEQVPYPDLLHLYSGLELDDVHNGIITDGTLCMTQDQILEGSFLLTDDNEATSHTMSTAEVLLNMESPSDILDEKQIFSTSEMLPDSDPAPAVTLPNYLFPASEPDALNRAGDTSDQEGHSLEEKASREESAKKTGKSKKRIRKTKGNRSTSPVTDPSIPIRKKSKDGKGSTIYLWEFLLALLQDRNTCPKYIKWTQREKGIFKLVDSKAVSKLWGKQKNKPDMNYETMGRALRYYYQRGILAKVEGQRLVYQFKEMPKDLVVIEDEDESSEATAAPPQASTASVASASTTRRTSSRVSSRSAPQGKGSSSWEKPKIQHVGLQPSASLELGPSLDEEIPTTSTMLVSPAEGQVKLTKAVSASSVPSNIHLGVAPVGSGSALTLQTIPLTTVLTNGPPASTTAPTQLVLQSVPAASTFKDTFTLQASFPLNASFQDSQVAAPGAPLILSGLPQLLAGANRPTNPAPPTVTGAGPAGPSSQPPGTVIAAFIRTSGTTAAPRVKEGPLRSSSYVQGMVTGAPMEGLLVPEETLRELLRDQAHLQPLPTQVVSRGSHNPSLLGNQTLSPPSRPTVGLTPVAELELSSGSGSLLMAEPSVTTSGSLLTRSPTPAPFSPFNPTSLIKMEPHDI
# In short: as §1
# [15] = target: T9, ELK4 (Homo sapiens, UniProt P28324-2 1-405); details: protein: recombinant; tags: N-terminal GST; dsDNA, one strand shown
# T9 sequence: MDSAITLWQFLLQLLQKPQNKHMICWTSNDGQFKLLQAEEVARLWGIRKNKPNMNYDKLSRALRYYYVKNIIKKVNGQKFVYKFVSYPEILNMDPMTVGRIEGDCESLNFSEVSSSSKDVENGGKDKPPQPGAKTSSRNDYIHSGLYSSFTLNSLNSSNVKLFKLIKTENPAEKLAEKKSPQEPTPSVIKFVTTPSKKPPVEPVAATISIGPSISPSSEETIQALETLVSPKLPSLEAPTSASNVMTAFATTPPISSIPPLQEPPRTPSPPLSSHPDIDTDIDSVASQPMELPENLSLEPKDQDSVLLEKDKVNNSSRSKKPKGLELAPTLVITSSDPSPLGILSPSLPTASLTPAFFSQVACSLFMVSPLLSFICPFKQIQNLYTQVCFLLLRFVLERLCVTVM
# In short: as §1
# [16] = target: T10, ETV2 (Homo sapiens, UniProt O00321 1-342); details: protein: recombinant; tags: N-terminal GST; dsDNA, one strand shown
# T10 sequence: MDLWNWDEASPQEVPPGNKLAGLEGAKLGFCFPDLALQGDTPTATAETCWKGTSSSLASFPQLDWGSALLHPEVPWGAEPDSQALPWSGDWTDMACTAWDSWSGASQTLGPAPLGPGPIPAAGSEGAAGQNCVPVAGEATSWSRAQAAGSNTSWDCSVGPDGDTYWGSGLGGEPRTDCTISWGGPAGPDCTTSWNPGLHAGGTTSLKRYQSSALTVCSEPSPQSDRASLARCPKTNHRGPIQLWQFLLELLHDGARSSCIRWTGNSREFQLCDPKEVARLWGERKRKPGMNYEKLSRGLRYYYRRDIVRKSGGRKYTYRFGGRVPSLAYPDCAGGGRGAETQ
# In short: as §1
# [17] = target: T11, ELF3 (Homo sapiens, UniProt P78545 1-371); details: protein: recombinant; tags: N-terminal GST; dsDNA, one strand shown
# T11 sequence: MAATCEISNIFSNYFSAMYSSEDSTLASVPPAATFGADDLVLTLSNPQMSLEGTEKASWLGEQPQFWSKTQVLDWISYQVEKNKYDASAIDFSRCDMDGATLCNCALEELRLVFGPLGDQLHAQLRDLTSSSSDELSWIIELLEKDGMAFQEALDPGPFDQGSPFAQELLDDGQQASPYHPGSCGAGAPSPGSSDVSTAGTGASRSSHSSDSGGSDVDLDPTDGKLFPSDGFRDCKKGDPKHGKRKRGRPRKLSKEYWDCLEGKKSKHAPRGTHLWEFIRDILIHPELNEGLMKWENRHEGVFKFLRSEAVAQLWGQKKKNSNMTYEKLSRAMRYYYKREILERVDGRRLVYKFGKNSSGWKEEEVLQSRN
# In short: as §1
# [18] = target: CRX (Homo sapiens, UniProt O43186 1-299); details: protein: recombinant; tags: N-terminal GST; dsDNA, one strand shown
# CRX, sequence (O43186 whole entry): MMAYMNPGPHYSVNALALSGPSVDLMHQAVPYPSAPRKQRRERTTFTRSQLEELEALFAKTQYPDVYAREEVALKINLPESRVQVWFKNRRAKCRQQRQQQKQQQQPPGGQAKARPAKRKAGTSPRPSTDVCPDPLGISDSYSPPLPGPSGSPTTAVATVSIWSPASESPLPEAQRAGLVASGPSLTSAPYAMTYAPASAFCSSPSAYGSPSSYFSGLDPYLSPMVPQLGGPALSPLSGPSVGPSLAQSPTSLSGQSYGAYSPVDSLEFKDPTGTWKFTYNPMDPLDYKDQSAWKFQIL
# In short: as §1
# [19] = target: ETV1 (Homo sapiens, UniProt P50549 1-477); details: protein: recombinant; tags: N-terminal GST; dsDNA, one strand shown
# ETV1, sequence (P50549 whole entry): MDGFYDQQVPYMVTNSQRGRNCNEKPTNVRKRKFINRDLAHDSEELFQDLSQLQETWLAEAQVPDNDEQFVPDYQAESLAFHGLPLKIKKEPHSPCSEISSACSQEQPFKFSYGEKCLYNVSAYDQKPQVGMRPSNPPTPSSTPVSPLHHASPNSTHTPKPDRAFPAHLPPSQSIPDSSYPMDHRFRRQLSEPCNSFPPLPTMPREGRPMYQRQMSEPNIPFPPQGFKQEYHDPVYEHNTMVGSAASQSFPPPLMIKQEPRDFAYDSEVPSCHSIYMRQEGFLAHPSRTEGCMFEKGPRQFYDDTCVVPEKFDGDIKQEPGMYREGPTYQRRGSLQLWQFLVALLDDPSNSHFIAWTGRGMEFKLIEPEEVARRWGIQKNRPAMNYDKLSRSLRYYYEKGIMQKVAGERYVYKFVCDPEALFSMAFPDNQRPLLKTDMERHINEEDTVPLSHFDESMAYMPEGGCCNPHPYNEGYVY
# In short: as §1
sequence,measurement,setting,value
TTTTCT,binding signal,[1],"1.31 fold enrichment (6-mer frequency, TF over GST control)"
same,binding signal,[2],"1.29 fold enrichment (6-mer frequency, TF over GST control)"
same,binding signal,[3],"1.27 fold enrichment (6-mer frequency, TF over GST control)"
same,binding signal,[4],"1.34 fold enrichment (6-mer frequency, TF over GST control)"
same,binding signal,[5],"1.29 fold enrichment (6-mer frequency, TF over GST control)"
same,binding signal,[6],"1.46 fold enrichment (6-mer frequency, TF over GST control)"
same,binding signal,[7],"1.45 fold enrichment (6-mer frequency, TF over GST control)"
same,binding signal,[8],"1.18 fold enrichment (6-mer frequency, TF over GST control)"
same,binding signal,[9],"1.31 fold enrichment (6-mer frequency, TF over GST control)"
same,binding signal,[10],"1.26 fold enrichment (6-mer frequency, TF over GST control)"
same,binding signal,[11],"1.28 fold enrichment (6-mer frequency, TF over GST control)"
same,binding signal,[12],"2.46 fold enrichment (6-mer frequency, TF over GST control)"
same,binding signal,[13],"1.15 fold enrichment (6-mer frequency, TF over GST control)"
same,binding signal,[14],"1.46 fold enrichment (6-mer frequency, TF over GST control)"
same,binding signal,[15],"1.32 fold enrichment (6-mer frequency, TF over GST control)"
same,binding signal,[16],"1.48 fold enrichment (6-mer frequency, TF over GST control)"
same,binding signal,[17],"1.35 fold enrichment (6-mer frequency, TF over GST control)"
same,binding signal,[18],"1.61 fold enrichment (6-mer frequency, TF over GST control)"
same,binding signal,[19],"1.21 fold enrichment (6-mer frequency, TF over GST control)"
